Source: PubChem BioAssay (EPA / NIEHS)
Inconclusive results are not listed. Calls of active or inactive are those of the source. How the source made its calls, unless noted: active means hit-call score of the fitted dose curve at least 0.9, where 1 is the maximum; inconclusive means response in the unintended direction; inactive means score below 0.9.

How the values were obtained:
[1] = ATG_TGFb_CIS: Attagene CIS-FACTORIAL HepG2 Assay for human Transforming Growth Factor (TGF) (AID 2282967; active means hit-call score of the fitted dose curve at least 0.9, where 1 is the maximum; inactive means score below 0.9); settings: HepG2 Attagene CIS TGFb reporter, mRNA transcription; actives raise or lower the signal
Summary of the method: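 Readout: fluorescently labeled reporter cDNA fragments resolved by capillary electrophoresis after RT-PCR. Transfected HepG2 cells dosed for 24 h; endogenous TF activity at TGFB1-linked cis element; gain or loss fitted relative to DMSO.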

[2] = ATG_VDRE_CIS: Attagene CIS-FACTORIAL HepG2 Assay for human Vitamin D Receptor Element (VDRE) (AID 2282968; active means hit-call score of the fitted dose curve at least 0.9, where 1 is the maximum; inactive means score below 0.9); settings: HepG2 VDRE cis-reporter transcription, actives raise or lower the signal
Summary of the method: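 Cell-based multiplexed reporter format in human liver HepG2 cells, 24 h post-dose. Fluorescence from capillary electrophoresis of reporter cDNA gives the signal, with DMSO as negative control and baseline.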

[3] = target: Estrogen receptor (Homo sapiens) (UniProt P03372); assay: ATG_ERa_TRANS: Attagene TRANS-FACTORIAL HepG2 Assay for human Estrogen Receptor alpha (ERa) (AID 2282970); settings: HepG2 Attagene TRANS ERa GAL4 reporter, mRNA
Summary of the method: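 After 24 h of compound treatment, RNA from HepG2 cells bearing transfected GAL4-UAS reporter constructs is converted to cDNA, amplified and fluorescently labelled. Capillary electrophoresis resolves the ERa-linked reporter; DMSO serves as negative control.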

[4] = target: X-box-binding protein 1 (Homo sapiens) (UniProt P17861); assay: ATG_Xbp1_CIS: Attagene CIS-FACTORIAL HepG2 Assay for human X-box Binding Protein 1 (XBP1) (AID 2282972; active means hit-call score of the fitted dose curve at least 0.9, where 1 is the maximum; inactive means score below 0.9); settings: HepG2 XBP1 cis-element reporter, Attagene multiplex; actives raise or lower the signal
Summary of the method: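 HepG2, transient MRTU transfection (cis-promoter driven), 24 h compound exposure. Total RNA → oligo(dT) RT → PCR → 6-FAM labeling → HpaI cut → CE. Bidirectional fit vs DMSO.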

[5] = ATG_M_19_TRANS: Attagene TRANS-FACTORIAL HepG2 Assay for M19 Transcription Factor (Internal Marker) (AID 2282974); settings: HepG2 Attagene TRANS-FACTORIAL M19 internal marker reporter
Summary of the method: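 HepG2 cells transiently transfected with multiple GAL4-UAS reporter transcription units were exposed to chemicals for 24 h. Reporter mRNA was read by RT-PCR, 6-FAM primer extension, HpaI digestion and capillary electrophoresis; gain of signal fitted relative to DMSO.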

[6] = target: Glucocorticoid receptor (Homo sapiens) (UniProt P04150); assay: ATG_GR_TRANS: Attagene TRANS-FACTORIAL HepG2 Assay for human Glucocorticoid Receptor (GR) (AID 2282978); settings: HepG2 Attagene TRANS GR reporter, mRNA transcription;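 further: activators score as hits since higher reporter transcript over DMSO is fitted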
Summary of the method: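 HepG2 cells transiently transfected with multiplexed reporter units in which chimeric NR-GAL4 proteins drive GAL4-UAS reporters; 24 h compound exposure. Reporter mRNA measured by RT-PCR, 6-FAM labelling, HpaI digestion and capillary electrophoresis; gain-of-signal fitted versus DMSO.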

[7] = target: Bile acid receptor (Homo sapiens) (UniProt Q96RI1); assay: ATG_FXR_TRANS: Attagene TRANS-FACTORIAL HepG2 Assay for Farnesoid X Receptor (FXR) (AID 2282979); settings: HepG2 Attagene TRANS FXR-GAL4 reporter transcription;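 further: hits raise reporter mRNA above DMSO so AC50 marks FXR activation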
Summary of the method: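 Read-out: fluorescent reporter transcripts quantified by capillary electrophoresis after RT-PCR of total RNA. Source cells were HepG2 transiently carrying chimeric NR-GAL4 plus GAL4-UAS reporter units, dosed 24 h. Activity fitted upward relative to DMSO baseline.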

[8] = target: Oxysterols receptor LXR-beta (Homo sapiens) (UniProt P55055); assay: ATG_LXRb_TRANS: Attagene TRANS-FACTORIAL HepG2 Assay for human Liver X Receptor beta (LXRb) (AID 2282981); settings: HepG2 Attagene TRANS GAL4-LXRb reporter, mRNA
Summary of the method: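 Gain-of-signal mRNA reporter endpoint, DMSO as negative control. Transiently transfected HepG2 cells carrying the NR-Gal4 chimera and GAL4-UAS reporter units were treated 24 h; transcripts quantified by RT-PCR and capillary electrophoresis fluorescence.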

[9] = target: Hepatocyte nuclear factor 4-alpha (Homo sapiens) (UniProt P41235); assay: ATG_HNF4a_TRANS: Attagene TRANS-FACTORIAL HepG2 Assay for human Hepatocyte Nuclear Factor 4 alpha (HNF4a) (AID 2282982); settings: HepG2 HNF4a transactivation reporter, mRNA readout
Summary of the method: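 Gain-of-signal mRNA induction, relative to DMSO vehicle, was read after 24 h compound treatment of HepG2 cells bearing transfected GAL4-UAS reporters. Detection used RT-PCR, 6-FAM primer extension and capillary electrophoresis.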

[10] = target: Nuclear receptor subfamily 4 group A member 2 (Homo sapiens) (UniProt P43354); assay: ATG_NURR1_TRANS: Attagene TRANS-FACTORIAL HepG2 Assay for human Nuclear Receptor Related Protein 1 (NURR1) (AID 2282985); settings: HepG2 Attagene TRANS reporter, mRNA readout
Summary of the method: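 HepG2 / transient MRTU transfection / 24 h compound exposure / RT-PCR + CE fluorescence of reporter mRNA / gain-of-signal vs DMSO.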

[11] = target: Transcriptional activator Myb (Homo sapiens) (UniProt P10242); assay: ATG_Myb_CIS: Attagene CIS-FACTORIAL HepG2 Assay for human Myeloblastosis (Myb) Proto-Oncogene Transcription Factor (AID 2282986; active means hit-call score of the fitted dose curve at least 0.9, where 1 is the maximum; inactive means score below 0.9); settings: HepG2 Attagene CIS-FACTORIAL Myb reporter transcription; actives raise or lower the signal
Summary of the method: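 HepG2 cells were transiently transfected with cis-regulated multiple reporter transcription units reflecting endogenous Myb activity, then exposed to compound for 24 hours. Reporter mRNA was measured by RT-PCR with capillary electrophoresis; bidirectional fitting versus DMSO baseline.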

[12] = ATG_TAL_CIS: Attagene CIS-FACTORIAL HepG2 Assay for human TAL Basal Promoter (AID 2282966; active means hit-call score of the fitted dose curve at least 0.9, where 1 is the maximum; inactive means score below 0.9;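 further: background control endpoint measuring basal TAL promoter reporter mRNA not a specific factor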); settings: HepG2 Attagene cis-factorial TAL promoter reporter; actives raise or lower the signal
Summary of the method: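 In this cell-based multiplex, HepG2 liver cells bearing cis-promoter reporter constructs are dosed for 24 hours. Total RNA is reverse-transcribed and amplified, labelled fragments are sized by capillary electrophoresis, and signal changes are fitted bidirectionally versus DMSO.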

[13] = ATG_GAL4_TRANS: Attagene TRANS-FACTORIAL HepG2 Assay for GAL4 (Internal Marker) (AID 2282976); settings: HepG2 Attagene TRANS GAL4 internal marker reporter
Summary of the method: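 RT-PCR/capillary electrophoresis readout of reporter mRNA. HepG2, transient MRTU transfection (GAL4-UAS reporters), 24 h compound exposure. Background-control endpoint, positive direction vs DMSO baseline.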

[14] = ATG_M_06_TRANS: Attagene TRANS-FACTORIAL HepG2 Assay for M06 Transcription Factor (Internal Marker) (AID 2282983); settings: HepG2 Attagene TRANS M06 internal marker reporter
Summary of the method: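 After a 24 h chemical treatment of transfected HepG2, RNA underwent DNase I treatment, reverse transcription and reporter-specific PCR; labelled, HpaI-digested products were sized by capillary electrophoresis. Signal increase relative to DMSO defined activity.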

[15] = ATG_M_32_TRANS: Attagene TRANS-FACTORIAL HepG2 Assay for M32 Transcription Factor (Internal Marker) (AID 2282984); settings: HepG2 Attagene TRANS M32 internal marker reporter;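 further: transcript level of a background control reporter unit measured by RT-PCR and capillary electrophoresis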
Summary of the method: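 Capillary electrophoresis of 6-FAM-labelled reporter fragments gives the signal; data fitted for gain over DMSO negative control. Source: HepG2 cells bearing transient multiple reporter transcription units, 24 h exposure.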

[16] = target: Oxysterols receptor LXR-alpha (Homo sapiens) (UniProt Q13133); assay: ATG_LXRa_TRANS: Attagene TRANS-FACTORIAL HepG2 Assay for human Liver X Receptor alpha (LXRa) (AID 2282980); settings: HepG2 Attagene TRANS reporter, LXRa transactivation
Summary of the method: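 Read-out: reporter transcript levels by RT-PCR plus capillary electrophoresis, fluorescence intensity. Transiently transfected HepG2, exogenous NR-GAL4 chimera, GAL4-UAS reporters; 24 h compound exposure. Activity = increase over DMSO negative control.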

[17] = target: Steroid hormone receptor ERR1 (Homo sapiens) (UniProt P11474); assay: ATG_ERRa_TRANS: Attagene TRANS-FACTORIAL HepG2 Assay for human Estrogen-Related Receptor alpha (ERRa) (AID 2282971); settings: HepG2 Attagene TRANS reporter, ERRa transactivation
Summary of the method: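 Transfected HepG2, 24 h dosing, ERRa-Gal4 chimera driving GAL4-UAS reporter. Readout: reporter mRNA via RT-PCR plus capillary electrophoresis (fluorescence). Positive direction vs DMSO control.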

[18] = target: Estrogen-related receptor gamma (Homo sapiens) (UniProt P62508); assay: ATG_ERRg_TRANS: Attagene TRANS-FACTORIAL HepG2 Assay for human Estrogen-Related Receptor gamma (ERRg) (AID 2282977); settings: HepG2 Attagene TRANS reporter, ERRg transactivation;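 further: hits increase reporter signal over DMSO so potencies reflect activators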
Summary of the method: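 HepG2 cells transiently transfected with multiplexed GAL4-UAS reporter units and chimeric NR-Gal4 constructs were exposed to test chemicals for 24 h. Reporter mRNA was measured by RT-PCR, 6-FAM primer extension, HpaI digestion and capillary electrophoresis; gain-of-signal versus DMSO.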

Measured: AC50

Transcriptional activator Myb (Homo sapiens), sequence (P10242 whole entry, looked up): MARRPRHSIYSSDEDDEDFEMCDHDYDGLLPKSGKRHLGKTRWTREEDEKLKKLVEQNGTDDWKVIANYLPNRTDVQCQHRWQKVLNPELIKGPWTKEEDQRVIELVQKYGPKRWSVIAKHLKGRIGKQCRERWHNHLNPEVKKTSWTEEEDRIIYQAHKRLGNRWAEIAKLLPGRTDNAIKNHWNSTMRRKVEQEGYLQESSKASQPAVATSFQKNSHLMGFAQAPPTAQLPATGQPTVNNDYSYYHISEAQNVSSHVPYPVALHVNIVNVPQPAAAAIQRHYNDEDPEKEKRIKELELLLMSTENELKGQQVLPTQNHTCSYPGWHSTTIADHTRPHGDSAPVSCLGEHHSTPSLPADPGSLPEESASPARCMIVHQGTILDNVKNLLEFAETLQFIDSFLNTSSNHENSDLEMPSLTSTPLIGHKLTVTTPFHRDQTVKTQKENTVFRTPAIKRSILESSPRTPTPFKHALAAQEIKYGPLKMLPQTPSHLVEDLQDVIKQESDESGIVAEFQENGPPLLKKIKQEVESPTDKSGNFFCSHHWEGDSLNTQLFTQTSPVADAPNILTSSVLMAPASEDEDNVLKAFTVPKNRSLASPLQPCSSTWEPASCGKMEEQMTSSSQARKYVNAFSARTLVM
Hepatocyte nuclear factor 4-alpha (Homo sapiens), sequence (P41235 whole entry, looked up, the tested form may be a part): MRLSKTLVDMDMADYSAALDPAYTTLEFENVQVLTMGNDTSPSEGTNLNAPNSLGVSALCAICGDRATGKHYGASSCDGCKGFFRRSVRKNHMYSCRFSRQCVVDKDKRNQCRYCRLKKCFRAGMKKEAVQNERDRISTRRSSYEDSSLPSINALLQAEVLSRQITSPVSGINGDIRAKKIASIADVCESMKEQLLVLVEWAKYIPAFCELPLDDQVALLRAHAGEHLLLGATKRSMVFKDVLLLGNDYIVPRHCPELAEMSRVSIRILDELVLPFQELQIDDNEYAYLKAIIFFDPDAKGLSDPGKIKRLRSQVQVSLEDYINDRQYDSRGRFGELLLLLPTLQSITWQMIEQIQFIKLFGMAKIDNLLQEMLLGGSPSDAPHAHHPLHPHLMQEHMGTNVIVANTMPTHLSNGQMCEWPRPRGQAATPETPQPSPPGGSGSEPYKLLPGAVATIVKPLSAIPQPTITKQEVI
Estrogen-related receptor gamma (Homo sapiens), sequence (P62508 whole entry, looked up, the tested form may be a part): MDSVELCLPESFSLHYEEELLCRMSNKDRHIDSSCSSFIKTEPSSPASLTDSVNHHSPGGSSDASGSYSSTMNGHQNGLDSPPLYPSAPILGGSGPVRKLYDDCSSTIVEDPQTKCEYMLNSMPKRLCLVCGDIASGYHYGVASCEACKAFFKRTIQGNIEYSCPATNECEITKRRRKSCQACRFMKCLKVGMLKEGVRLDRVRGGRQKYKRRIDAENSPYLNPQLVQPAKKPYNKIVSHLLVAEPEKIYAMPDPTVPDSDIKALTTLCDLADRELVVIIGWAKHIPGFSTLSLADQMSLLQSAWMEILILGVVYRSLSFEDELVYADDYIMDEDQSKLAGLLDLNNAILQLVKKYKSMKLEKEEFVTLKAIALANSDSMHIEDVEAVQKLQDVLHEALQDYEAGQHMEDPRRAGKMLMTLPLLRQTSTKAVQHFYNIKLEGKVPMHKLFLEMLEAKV
Glucocorticoid receptor (Homo sapiens), sequence (P04150 whole entry, looked up, the tested form may be a part): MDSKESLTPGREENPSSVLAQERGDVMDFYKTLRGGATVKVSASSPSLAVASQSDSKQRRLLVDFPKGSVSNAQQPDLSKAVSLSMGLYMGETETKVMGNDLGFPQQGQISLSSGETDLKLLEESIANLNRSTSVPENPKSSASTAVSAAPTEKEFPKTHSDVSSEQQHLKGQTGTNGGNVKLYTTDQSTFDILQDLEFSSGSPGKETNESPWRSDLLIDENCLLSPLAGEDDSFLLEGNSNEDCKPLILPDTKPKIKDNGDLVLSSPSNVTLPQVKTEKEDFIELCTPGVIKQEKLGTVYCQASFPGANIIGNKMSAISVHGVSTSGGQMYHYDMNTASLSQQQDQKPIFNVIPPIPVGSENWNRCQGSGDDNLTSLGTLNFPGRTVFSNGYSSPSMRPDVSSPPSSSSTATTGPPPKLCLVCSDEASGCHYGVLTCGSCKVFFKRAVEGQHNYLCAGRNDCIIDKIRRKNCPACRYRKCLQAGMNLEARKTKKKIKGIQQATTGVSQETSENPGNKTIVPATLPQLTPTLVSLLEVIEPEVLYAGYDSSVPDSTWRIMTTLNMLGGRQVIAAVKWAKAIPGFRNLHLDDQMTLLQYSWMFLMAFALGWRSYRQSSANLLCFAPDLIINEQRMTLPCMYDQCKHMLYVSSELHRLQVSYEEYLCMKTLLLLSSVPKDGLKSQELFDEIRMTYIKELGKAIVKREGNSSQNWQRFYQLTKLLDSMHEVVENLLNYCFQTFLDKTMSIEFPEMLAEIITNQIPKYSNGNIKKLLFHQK
Bile acid receptor (Homo sapiens), sequence (Q96RI1 whole entry, looked up, the tested form may be a part): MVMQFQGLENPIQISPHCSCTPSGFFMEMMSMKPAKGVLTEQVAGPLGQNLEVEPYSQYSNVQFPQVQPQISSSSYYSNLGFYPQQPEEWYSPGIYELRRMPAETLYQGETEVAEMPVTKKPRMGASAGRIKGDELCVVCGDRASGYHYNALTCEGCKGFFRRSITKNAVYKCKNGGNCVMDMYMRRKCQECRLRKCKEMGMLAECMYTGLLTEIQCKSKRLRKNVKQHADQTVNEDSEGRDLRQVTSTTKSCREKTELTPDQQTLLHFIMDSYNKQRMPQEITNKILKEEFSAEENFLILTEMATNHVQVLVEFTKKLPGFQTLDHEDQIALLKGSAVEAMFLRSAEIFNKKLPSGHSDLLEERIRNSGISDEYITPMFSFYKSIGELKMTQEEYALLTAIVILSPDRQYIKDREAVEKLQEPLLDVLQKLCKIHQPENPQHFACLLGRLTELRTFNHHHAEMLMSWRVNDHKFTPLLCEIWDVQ
Nuclear receptor subfamily 4 group A member 2 (Homo sapiens), sequence (P43354 whole entry, looked up): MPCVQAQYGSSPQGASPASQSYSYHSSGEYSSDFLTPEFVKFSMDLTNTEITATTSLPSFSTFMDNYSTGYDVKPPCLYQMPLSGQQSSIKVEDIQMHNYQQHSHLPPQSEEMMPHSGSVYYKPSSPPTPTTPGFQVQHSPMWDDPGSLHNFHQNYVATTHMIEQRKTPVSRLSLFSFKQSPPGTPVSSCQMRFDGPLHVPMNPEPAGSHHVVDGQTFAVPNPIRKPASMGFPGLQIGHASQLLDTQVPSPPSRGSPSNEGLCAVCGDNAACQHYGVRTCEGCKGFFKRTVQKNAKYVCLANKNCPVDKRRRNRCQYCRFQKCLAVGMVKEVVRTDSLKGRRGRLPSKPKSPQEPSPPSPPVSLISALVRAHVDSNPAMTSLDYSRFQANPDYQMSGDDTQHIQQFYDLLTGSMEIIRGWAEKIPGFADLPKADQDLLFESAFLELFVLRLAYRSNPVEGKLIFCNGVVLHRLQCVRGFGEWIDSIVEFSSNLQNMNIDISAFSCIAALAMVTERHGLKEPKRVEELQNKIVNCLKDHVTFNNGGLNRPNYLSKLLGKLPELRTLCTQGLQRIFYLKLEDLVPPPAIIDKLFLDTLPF
Oxysterols receptor LXR-beta (Homo sapiens), sequence (P55055 whole entry, looked up, the tested form may be a part): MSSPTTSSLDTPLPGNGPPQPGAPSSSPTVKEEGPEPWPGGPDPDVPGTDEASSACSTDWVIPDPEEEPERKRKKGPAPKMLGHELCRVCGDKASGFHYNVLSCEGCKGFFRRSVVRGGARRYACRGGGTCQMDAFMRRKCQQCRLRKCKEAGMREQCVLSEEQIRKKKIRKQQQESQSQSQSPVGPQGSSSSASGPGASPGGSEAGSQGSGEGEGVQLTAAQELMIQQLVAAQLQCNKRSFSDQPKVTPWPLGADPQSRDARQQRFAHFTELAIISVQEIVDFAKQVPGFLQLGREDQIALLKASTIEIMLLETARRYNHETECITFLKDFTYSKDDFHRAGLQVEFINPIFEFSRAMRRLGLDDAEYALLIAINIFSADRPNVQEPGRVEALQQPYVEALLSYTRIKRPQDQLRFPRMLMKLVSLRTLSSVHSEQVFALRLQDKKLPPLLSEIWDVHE
X-box-binding protein 1 (Homo sapiens), sequence (P17861 whole entry, looked up): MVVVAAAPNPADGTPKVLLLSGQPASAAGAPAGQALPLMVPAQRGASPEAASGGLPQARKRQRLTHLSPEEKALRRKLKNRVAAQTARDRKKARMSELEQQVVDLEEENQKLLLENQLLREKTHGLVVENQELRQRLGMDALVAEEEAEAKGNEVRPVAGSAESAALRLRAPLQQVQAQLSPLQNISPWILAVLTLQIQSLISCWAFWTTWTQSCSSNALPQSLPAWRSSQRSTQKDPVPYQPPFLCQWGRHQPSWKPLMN
Estrogen receptor (Homo sapiens), sequence (P03372 whole entry, looked up, the tested form may be a part): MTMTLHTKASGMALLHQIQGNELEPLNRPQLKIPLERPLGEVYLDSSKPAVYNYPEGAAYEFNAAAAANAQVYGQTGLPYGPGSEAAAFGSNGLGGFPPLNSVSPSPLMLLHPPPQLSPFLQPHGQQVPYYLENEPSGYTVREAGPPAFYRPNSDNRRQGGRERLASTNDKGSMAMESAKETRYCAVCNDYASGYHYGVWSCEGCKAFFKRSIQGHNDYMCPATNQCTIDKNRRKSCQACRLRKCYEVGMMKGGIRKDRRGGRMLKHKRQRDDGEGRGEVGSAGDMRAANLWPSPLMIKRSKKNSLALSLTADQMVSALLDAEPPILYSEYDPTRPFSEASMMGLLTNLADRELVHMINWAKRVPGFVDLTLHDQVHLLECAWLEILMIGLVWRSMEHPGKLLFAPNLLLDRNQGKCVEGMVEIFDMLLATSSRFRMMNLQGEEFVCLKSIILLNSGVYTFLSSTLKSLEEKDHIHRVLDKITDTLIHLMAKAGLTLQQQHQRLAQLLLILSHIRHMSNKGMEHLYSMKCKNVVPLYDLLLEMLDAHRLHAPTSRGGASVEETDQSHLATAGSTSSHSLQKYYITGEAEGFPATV

CN1CCN(C)CC1
inactive: [1] | [2] | [3] | [4] | [5] | [6] | [7] | [8] | [9] | [10] | [11]

Nc1cccc(N)n1
inactive: [12] | [1] | [2] | [4] | [13] | [6] | [9] | [14] | [15] | [10] | [11]

CCCCCCCCC(CO)CCCCCC (configuration not stated)
inactive: [12] | [1] | [2] | [3] | [4] | [6] | [16] | [8] | [14] | [15]

C=C(C)[C@@H]1CC=C(C)CC1
inactive: [12] | [4] | [8] | [14] | [10] | [11]

CCCCCCCOC(=O)c1ccc(O)cc1
inactive: [12] | [1] | [2] | [13] | [6] | [7] | [8] | [9] | [14] | [10] | [11]
active: [3] 8.4 µM | [4] 45.1 µM

C=C(C)C1CC=C(C)C(OC(C)=O)C1 (configuration not stated)
inactive: [1] | [3] | [17] | [4] | [5] | [18] | [9] | [15]

CCCCC(=O)O
inactive: [12] | [2] | [3] | [4] | [5] | [13] | [7] | [8] | [9] | [14] | [15] | [10] | [11]

Cc1c(O)cccc1O
active: [3] 46.1 µM
inactive: [12] | [1] | [2] | [4] | [13] | [18] | [7] | [8] | [9] | [10]

C=CCCCCCCCCO
inactive: [12] | [1] | [3] | [4] | [13] | [9] | [14] | [15] | [10] | [11]

CCOC(=O)C1=NN(c2ccc(Cl)cc2Cl)C(C)(C(=O)OCC)C1 (configuration not stated)
inactive: [12] | [1] | [3] | [17] | [4] | [5] | [13] | [18] | [6] | [7] | [16] | [9] | [11]
active: [10] 168 µM
